Compounds with a hit are over-represented: about 0.85% of the library has one in this group of screens.
ZTA counter = blocks Epstein-Barr virus ZTA, an EBNA-1 counter-screen; ZTA-DNA binding, fluorescence polarization; inhibition, % at 11 µM; 320,000 compounds, 0.15% hits; in the data active = inhibition above about 33%
LANA DNA inh = KSHV C-LANA DNA binding inhibition; inhibition, % at 9 µM; MBP-C-LANA/FAM-LBS DNA binding, fluorescence polarization; 340,000 compounds, 0.078% hits;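 active = highest replicate inhibition at or above 60% at 9 µM, even if other replicates fall short; inactive = all replicates below 60% inhibition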
EBNA-1 inhibitor = blocks EBNA-1 binding to DNA | EBNA-1 DNA binding, fluorescence polarization | inhibition, % at 14.8 µM | 300,000 compounds, 0.34% hits; in the data active = inhibition above about 28%
Keap1 Nrf2 FP = Keap1-Nrf2 (human) interaction inhibition | Q14145 | Keap1 Kelch-Nrf2 peptide fluorescence polarization, 1536-well | inhibition, % at 9.4 µM | 340,000 compounds, 0.15% hits; in the data active = inhibition above about 12%; inconclusive = no clear call, values can overlap the other calls; inactive = below about 7.3%;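 note: human Keap1 Kelch domain with fluorescein labeled Nrf2 9mer peptide probe; higher means more block of Keap1 binding to Nrf2 peptide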
Target sequence (Q14145 whole entry, looked up, the tested form may be a part): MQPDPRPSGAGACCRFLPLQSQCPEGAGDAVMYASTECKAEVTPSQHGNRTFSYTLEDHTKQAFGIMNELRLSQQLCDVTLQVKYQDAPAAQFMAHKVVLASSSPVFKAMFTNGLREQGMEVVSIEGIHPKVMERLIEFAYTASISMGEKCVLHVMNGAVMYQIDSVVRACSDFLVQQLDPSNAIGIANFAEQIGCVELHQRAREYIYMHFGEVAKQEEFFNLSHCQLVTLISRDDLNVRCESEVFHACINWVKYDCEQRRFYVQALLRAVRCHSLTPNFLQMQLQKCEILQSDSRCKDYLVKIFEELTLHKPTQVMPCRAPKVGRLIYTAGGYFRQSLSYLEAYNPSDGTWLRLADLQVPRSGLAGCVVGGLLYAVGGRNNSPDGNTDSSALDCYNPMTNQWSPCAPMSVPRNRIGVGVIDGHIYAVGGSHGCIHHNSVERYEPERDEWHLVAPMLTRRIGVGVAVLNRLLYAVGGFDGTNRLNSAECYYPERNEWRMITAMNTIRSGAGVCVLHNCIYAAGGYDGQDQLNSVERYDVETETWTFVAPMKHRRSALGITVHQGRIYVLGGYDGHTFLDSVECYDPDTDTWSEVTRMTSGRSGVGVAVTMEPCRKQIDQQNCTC
E coli Lon inh = inhibits E. coli Lon protease; P0A9M0; purified E. coli Lon protease, fluorescence polarization; inhibition, % at 7.94 µM; 360,000 compounds, 0.42% hits; in the data active = inhibition above about 13%, passing the limit was not always enough
eLon confirm = E. coli Lon inhibition confirmation. shares compounds with E coli Lon inh. purified E. coli Lon, fluorescence polarization. inhibition, % at 7.94 µM. 1,400 compounds, 31% hits; in the data active = inhibition above about 16%
Each line names hits and unclear results; the compound was inactive in the other large screens (follow-up assays come after a bar, where shown).

CCOC(=O)c1[nH]c2ccccc2c1NC(=O)c1ccc(S(=O)(=O)N(C)C)cc1	none
Cc1cc(NC(=O)CCC(=O)N(Cc2ccco2)C2(C(=O)NC3CCCCC3)CCCCC2)no1	E coli Lon inh 21 | eLon confirm inactive
CCOc1cc(/C=C2\CCCc3c2nc2ccccc2c3C(=O)O)ccc1OC	E coli Lon inh 115 | eLon confirm 66
Cc1[nH]n(-c2ccccc2)c(=O)c1/C=N/NC(=O)c1ccccc1F	E coli Lon inh 21 | eLon confirm inactive
Cc1cc(Br)ccc1SCC(=O)OCC(=O)Nc1ccc2[nH]c(=O)[nH]c2c1	none (no result: EBNA-1 inhibitor)
COc1cccc(Cn2nnc(C(=O)NCc3ccc4c(c3)OCO4)c2N)c1	none
Cc1cc2cc(CNC(=O)c3ccc(S(=O)(=O)N(C)C)cc3)ccc2n1C	E coli Lon inh 26 | eLon confirm inactive
CC(=O)N1CCN(S(=O)(=O)c2ccc(S(=O)(=O)N3CCCC(C)C3)cc2)CC1 (centres undefined)	E coli Lon inh 22 | eLon confirm inactive
O=C(Cc1sc(-c2ccccc2)nc1-c1ccccc1)Nc1ccccc1	E coli Lon inh 16 | eLon confirm inactive
Cc1c(C(=O)NNC(=O)c2ccccc2O)oc2ccc(Br)cc12	none
CN(C)CCCN1C(=O)c2cccc3c(Br)ccc(c23)C1=O	E coli Lon inh 31 | eLon confirm 68
C#CCOCCOCCOCCNc1nc(N2CCN(C(=O)Cn3cc(CCCN=C(N)N)nn3)CC2)nc(N2CCN(C(=O)[C@H]([C@@H](C)CC)n3cc(CCCCN)nn3)CC2)n1	none
O=C1CCCC/C1=C\Nc1ccc(O)cc1	E coli Lon inh 19 | eLon confirm inactive
Cn1c(O)c(N=NC(=O)CNC(=O)c2cccnc2)c2ccccc21	E coli Lon inh 19 | eLon confirm inactive
O=[N+]([O-])c1c(Nc2ccccn2)cc(Cl)c2nonc12	E coli Lon inh 52 | eLon confirm inactive
Cn1c(CNc2ccc(Cl)cc2)nnc1SCc1ccccc1	E coli Lon inh active | eLon confirm inactive
Cc1ccc(N(CC(=O)NC2CCCC2)C(=O)CNC(=O)c2cccs2)cc1C	E coli Lon inh 19 | eLon confirm inactive
O=C(O)c1csc(-c2ccc(Cl)cc2)n1	E coli Lon inh 16 | eLon confirm inactive
COc1ccc(S(=O)(=O)N2CCOCC2)cc1NC(=O)c1ccc(S(=O)(=O)N2CCCCC2)cc1	none (no result: ZTA counter, EBNA-1 inhibitor)
C[C@H](CO)N1C[C@H](C)[C@H](CN(C)C(=O)c2ccccc2F)Oc2ncc(Br)cc2C1=O	none (no result: ZTA counter, LANA DNA inh, EBNA-1 inhibitor, Keap1 Nrf2 FP)
Cc1ccccc1NS(=O)(=O)c1cc(C(=O)NCc2ccncc2)ccc1Cl	none
CN(CC(=O)NCC1CCCCC1)CC(=O)Nc1ccc(F)cc1	none (no result: EBNA-1 inhibitor)
O=C1CCN(CCCc2ccccc2)CCN1[C@H](CO)Cc1ccccc1	none
O=C1CCN2C=Nc3cccc4ccc1c2c34	LANA DNA inh 152, Keap1 Nrf2 FP 140, E coli Lon inh active | eLon confirm active
CC(=O)N(C(C)=O)N1C(=O)c2cccc3c(N4CCOCC4)ccc(c23)C1=O	E coli Lon inh 39 | eLon confirm 21
S=c1[nH]nc(-c2ccccn2)n1/N=C/c1ccc(Cl)cc1	E coli Lon inh 18 | eLon confirm inactive
CCOc1ccccc1N(CC(=O)Nc1cccc(OC)c1)S(=O)(=O)c1ccccc1	none
CCCN1CCCc2cc(CN)ccc21	E coli Lon inh 38 | eLon confirm 47
CNC(=O)c1ccc(NC(=O)CC2SC(N3CCCC3)=NC2=O)cc1 (centres undefined)	none (no result: EBNA-1 inhibitor)
O=C(COC(=O)c1cc[n+]([O-])cc1)Nc1cccc(Cl)c1Cl	E coli Lon inh 16 | eLon confirm inactive
O=C(O)c1ccccc1Nc1cc(Cl)c2nonc2c1[N+](=O)[O-]	none
CC1=C(C(N)=O)S(=O)(=O)c2ccccc21	E coli Lon inh 18 | eLon confirm 29
Cc1ccc(S(=O)(=O)N2[C@@H](c3ccc(Br)cc3)C(C(=O)O)=CC[C@H]2c2cccs2)cc1	none (no result: ZTA counter, EBNA-1 inhibitor)
C#CCOCCOCCOCCNc1nc(N2CCN(C(=O)CCCCCCCCCCNC(=O)[C@H]([C@@H](C)CC)n3cc(CCCCN=C(N)N)nn3)CC2)nc(N2CCN(C(=O)CCCCCCCCCCNC(=O)[C@H](CO)n3cc(CCCCCN)nn3)CC2)n1	none
CCOc1ccc(C(C(=O)NC2CCCCC2)N(C(=O)c2csnn2)C2CC2)cc1 (centres undefined)	E coli Lon inh 24 | eLon confirm inactive
Cc1ccc(C(=O)CNc2cc(C)ccc2C)cc1	none
Cc1cccc(C)c1NC(=O)COC(=O)c1c2c(nc3ccccc13)/C(=C\c1ccc3c(c1)OCO3)CCC2	Keap1 Nrf2 FP inconclusive, E coli Lon inh active | eLon confirm 74
CCc1ccc(OCC(=O)O/N=C(\N)c2ccncc2)c(Br)c1	none
Cc1cc(C)cc(-n2ncc3c2CCCC3NC(=O)CCN2CCCC2=O)c1 (centres undefined)	none
CC(C)n1c(=O)c2ccccc2n1C(=O)c1ccccc1	none (no result: ZTA counter, LANA DNA inh, EBNA-1 inhibitor, Keap1 Nrf2 FP)
CC(=O)c1cc(-c2ccccc2)[nH]c1N1CCOCC1	E coli Lon inh 63 | eLon confirm inactive
O=C(O)c1ccc(-c2nc(-c3ccccc3)cs2)cc1	none
CS(=O)(=O)c1ccc(Cl)c(NC(=O)Cc2ccccc2F)c1	none
O=C(c1cccc(NS(=O)(=O)c2ccc(F)c(F)c2)c1)N1CCCCC1	none (no result: ZTA counter, EBNA-1 inhibitor)
COC(=O)c1[nH]c2cc(OC)ccc2c1NC(=O)c1c(F)cccc1F	none
CCCN1C(=O)c2cccc3c(N4CCCCC4)ccc(c23)C1=O	E coli Lon inh 74 | eLon confirm inactive
Cc1cc2cc(CNC(=O)c3ccc(S(=O)(=O)N4CCOCC4)cc3)ccc2n1C	E coli Lon inh 24 | eLon confirm inactive
CNC(=O)c1csc(-c2ccc(Cl)cc2)n1	none
c1cc2ccc3ccc(CN4CCOCC4)c4ccc(c1)c2c34	E coli Lon inh 17 | eLon confirm inactive
NC(=O)NCCc1ccccc1	none
O=C(CN(C(=O)Cn1nnc(-c2ccc(F)cc2)n1)c1ccc(F)cc1)NC1CCCC1	E coli Lon inh 18 | eLon confirm inactive
C=C1CC[C@H](O)C/C1=C/C=C1\CCC[C@]2(C)[C@@H]([C@H](C)/C=C/[C@H](C)C(C)C)CC[C@@H]12	none
CC(C)Oc1ccccc1NC(=O)CSc1nccn1C	none
O=C(Nc1cccc2ccccc12)NC1CCS(=O)(=O)C1 (centres undefined)	none
CC1(C)CC(=O)C2=C(C1)Oc1ncn3nc(-c4cccnc4)nc3c1C2c1ccccc1 (centres undefined)	none (no result: ZTA counter, EBNA-1 inhibitor)
O=C(Nc1ccc(S(=O)(=O)N2CCCCC2)cc1)C1CC(=O)N(c2ccc(Cl)cc2)C1 (centres undefined)	none
COc1cc(C2C(C#N)=C(N)OC3=C2C(=O)CC(C)(C)C3)c([N+](=O)[O-])cc1OC (centres undefined)	E coli Lon inh 34 | eLon confirm 19
CCN1C(=O)CSC1=Nc1cccc(C(=O)O)c1	none
Cc1cccc(NC(=O)CSc2nnc(-c3ccco3)c(-c3ccco3)n2)c1C	E coli Lon inh 89 | eLon confirm inactive

Screens: PubChem, several laboratories
